Results filed as inconclusive are left out. Entries that show only a call come without a potency. Calls of active or inactive are those of the source. Calls come from the whole dose curve; as a rule, active = well fitted cell-killing curve with a large enough effect in the repeat runs; inconclusive = weak or mixed curves, or effect the other way; inactive = flat fitted curve, though single readings scatter.
Assay: cAMP Responsive Elements (CRE) small molecule antagonists, cell-based qHTS assay: qHTS cell viability counter screen (AID 2060913); note: nearly all actives have a fitted effect of over 40% in size
Conditions: CRE-bla HEK293T viability, CellTiter-Glo luminescence, 5 h; series mostly up to 92.4 µM
Source text: U.S. Tox21 Program National Center for Advancing Translational Sciences [NCATS] Division of Preclinical Innovation [DPI] U.S. Environmental Protection Agency [EPA] National Institutes of Environmental Health Sciences [NIEHS] National Toxicology Program [NTP] U.S. Food and Drug Administration [FDA] Tox21 Assay Overview: CREB (cyclic-AMP Responsive Element Binding Protein) is a cellular transcription factor. It binds to certain DNA sequences called cAMP Responsive Elements (CRE) and regulates the transcription of the genes. […] This cell line can be used to find agonists/antagonists of the cyclic AMP signaling pathway. The activation of the report gene under culture conditions can be detected by fluorescence intensity. This cell line has been used to screen the Tox21 10K compound library to identify agonists that induce oxidative stress. The cytotoxicity of the Tox21 compound library against the CRE-bla cell line was tested in parallel by measuring the cell viability using CellTiter-Glo assay (Promega, Madison, WI) in the same wells.
Tox21 Assay Protocol Summary: CRE-bla Hek 293T cells were suspended in assay medium (DMEM containing 10% dialyzed FBS, 0.1 mM NEAA, 1 mM sodium pyruvate and 25 mM HEPES) and dispensed at 2,000 cells/4 uL /well into 1536-well black wall/clear bottom plates using a Multidrop Combi (ThermoFisher Scientific, Waltham, MA) dispenser. After the assay plates were incubated at 37 C/5% CO2 for 18 hrs, 23 nL of compounds dissolved in DMSO, positive controls or DMSO only was transferred to the assay plate by a pintool workstation (Kalypsys, San Diego, CA), followed by addition of 1 uL of 1.25uM NKH477 (0.25 uM as final concentration) in assay medium using a Flying Reagent Dispenser (Aurora Discovery, San Diego, CA). The plates were incubated at 37 C and 5% CO2 for 3 hrs. Then 1 uL of LiveBLAzer B/G FRET substrate (Invitrogen, Carlsbad, CA) was added to each well using Bioraptr Flying Reagent Dispenser (FRD, Aurora Discovery, San Diego, CA). The plates were incubated at room temperature for 2 h, then fluorescence intensities were measured using an Envision plate reader (PerkinElmer, Shelton, CT) at Excitation 405nm, Emission 460nm and 530nm. The % activity was determined from the ratio of 460nm/530nm. For cell viability readout that measures cytotoxicity, 4 uL /well of CellTiter-Glo reagent was added into the assay plates using Bioraptr FRD. After 30 min incubation at room temperature, the luminescence intensity in the assay plates was measured using a ViewLux (PerkinElmer, Shelton, CT) plate reader.
Potency is the fitted concentration of half-maximal effect.

Row | Compound | Potency
1 | CCN1CCC2(CC1)COc1cc3c(cc12)N(C(=O)c1ccc(-c2ccc(-c4nnc(C)o4)cc2C)cc1)CC3 | 56.4 µM (active)
2 | O=C(O)COc1cc(Cl)c(Cl)cc1Cl | inactive
3 | CC(C)C1(C)N=C(c2nc3ccccc3cc2C(=O)O)NC1=O (stereo not given) | inactive
4 | CCC(C(N)=O)N1CCCC1=O (stereo not given) | inactive
5 | OC[P+](CO)(CO)CO | inactive
6 | O=C(O)c1c(Cl)ccc2cc(Cl)cnc12 | inactive
7 | c1ccc2c(c1)cc1ccc3cccc4ccc2c1c34 | inactive
8 | O=C(O)c1nc(Cl)ccc1Cl | inactive
9 | C[C@@H]1CN(C2CCC(C#N)(c3ccc(F)cc3)CC2)CC[C@]1(C(=O)O)c1ccccc1 (stereo not given in full) | inactive
10 | Cc1ccccc1C(=O)Nc1cccc(OC(C)C)c1 | inactive
11 | CCCCOCC1CO1 (stereo not given) | inactive
12 | O=[N+]([O-])CCO | inactive
13 | S=c1[nH]c2ccccc2[nH]1 | inactive
14 | BrCc1ccc(Br)cc1 | inactive
15 | C=CC(=O)OCCN(C)C | inactive
16 | CNC(=O)CSP(=S)(OC)OC | inactive
17 | C(=NC1CCCCC1)=NC1CCCCC1 | inactive
18 | Cc1cc(Cl)ccc1N=CN(C)C | inactive
19 | C=CCc1cc(OC)c2c(c1)OCO2 | inactive
20 | CN(C)c1ccc(N=O)cc1 | inactive

Row | Compound | Potency
21 | ClC(Cl)(Cl)Cl | inactive
22 | NCC(O)c1ccc(O)cc1 (stereo not given) | inactive
23 | CC(=O)c1cc2c(cc1C)C(C)(C)C(C)CC2(C)C (stereo not given) | inactive
24 | Cc1ccc(Cl)c(O)c1 | inactive
25 | CC(C)CCON=O | inactive
26 | BrCCCBr | inactive
27 | ClCCBr | inactive
28 | C=CCN1CC[C@]23c4c5ccc(O)c4O[C@H]2C(=O)CC[C@@]3(O)[C@H]1C5 | inactive
29 | CCC[CH2][Sn]([Cl])([Cl])[Cl] | inactive
30 | O=[N+]([O-])c1cccc2ccccc12 | inactive
31 | C1CCC2CCCCC2C1 (stereo not given) | inactive
32 | COC1=CC(=O)O[C@@H](/C=C/c2ccc3c(c2)OCO3)C1 | inactive
33 | C[C@]12CC[C@@H](O)C[C@@H]1CC[C@@H]1[C@@H]2CC[C@]2(C)C(=O)CC[C@@H]12 | inactive
34 | C=Cc1cccc(CCl)c1 | inactive
35 | N#CCCCl | inactive
36 | CCC1(c2ccc(N)cc2)CCC(=O)NC1=O (stereo not given) | inactive
37 | O=C(CCl)NCO | inactive
38 | O=C(O)CC(Cl)C(=O)O (stereo not given) | inactive
39 | CNC | inactive
40 | CCCCCCCCCCCCCC[P+](CCCCCC)(CCCCCC)CCCCCC (tested in a mixture with another compound) | 24.3 µM (active)
